# Compounds with a hit are over-represented: about 7.1% of the library has one in this group of screens.
# MCF10A rerep: A quantitative high throughput screen for small molecules that induce DNA re-replication in MCF 10a normal breast cells; MCF 10A DNA re-replication, Hoechst nuclear intensity, 48 h; Potency, µM (titrated, usually from 46.1 µM), for the others: top-dose activity, positive = re-replication, actives largely listed as activators; 350,000 tested, 2.9% active; also: potency is read from the fitted curve at half-maximal effect; % of control where 0% means no effect; nearly all actives have a fitted effect of over 50% in size
# SW480 rerep: A quantitative high throughput screen for small molecules that induce DNA re-replication in SW480 colon adenocarcinoma cells. SW480 DNA re-replication, Hoechst DNA content imaging, 48 h. Potency, µM (highest dose often 46.1 µM), for inactives: at the top dose re-replication activation, usual class: activators. 340,000 tested, 1.8% active; also: potency is read from the fitted curve at half-maximal effect; % of control where 0% means no effect; nearly all actives have a fitted effect of over 55% in size
#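 Hoechst fluorescence of nuclei (405 nm excitation, 500-530 nm emission) measured by plate-scanning imager after 48 hr compound exposure at 37 C; re-replication scored as increased number of nuclei with elevated intensity.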
# ATXN2 expr inh: Primary qHTS for Inhibitors of ATXN expression. HEK-293 ATXN2-luciferase reporter, luminescence, 24 h. Potency, µM (top dose mostly 57 µM), without a hit: top-dose activity change, negative = inhibition, hits mostly inhibitors. 360,000 tested, 0.72% active; also: potency is read from the fitted curve at half-maximal effect; % is scaled to controls: 0 for no effect and ±100 for the full control effect; nearly all actives have a fitted effect of over 55% in size
#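 qHTS (up to 57 uM final) was run with 24 h compound exposure of reporter cells at 37 °C. Each well was multiplexed: SteadyGlo luminescence measured ATXN2-luciferase expression after a fluorogenic Gly-Phe-AFC viability readout (25 uM final).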
# S2 tox: Viability Counterscreen for Primary qHTS for Inhibitors of ATXN expression; AID 651635, 2014; S2 cells (HEK-293 line with an ATXN2-luciferase reporter) viability, CellTiter-Fluor protease fluorescence, 24 h; 400,000 tested, 0.49% active; Potency, µM (series often up to 56.7 µM), most hits filed as cytotoxic; also: potency is read from the fitted curve at half-maximal effect; nearly all actives have a fitted effect of over 40% in size
# PINK1 modulator: A Quantitative High throughput Screen to Identify Chemical Modulators of PINK1 Expression; 410,000 tested, 0.2% active; Potency, µM (doses to about 76.6 µM), for inactives: top-dose activation (PINK1 increase), usual class: activators; PINK1 immunofluorescence, high-content cytometry, 24 h; AID 624263, 2012; active = well fitted activation curve with a large enough effect; inconclusive = small, poorly fitted or top-dose-only effect; cell line not stated here; also: potency is read from the fitted curve at half-maximal effect; % of control where 0% means no effect; nearly all actives have a fitted effect of over 65% in size
#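 PINK1 protein level read as immunofluorescence by microplate cytometer in a fixed, stained stable cell line after 24 h exposure to five compound concentrations, with CCCP as control.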
# IL-1B inflam inh: qHTS for Inhibitors of Inflammasome Signaling: IL-1-beta AlphaLISA Primary Screen; THP-1 LPS/ATP IL-1B secretion, AlphaLISA, 16 h; active compounds read low; activity change, % at 57.5 µM; 360,000 tested, 4.7% active; in the data active = activity change below about -50%; inconclusive = mostly about -30% to -49%; also: % is scaled to controls: 0 for no effect and ±100 for the full control effect
#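 THP-1 cells pretreated 1 hr with compounds (up to 57.5 uM final), then stimulated with LPS (250 ng/mL final) plus ATP (1.25 mM final); secreted IL-1B measured by AlphaLISA after 16 hr, decreased signal indicating inhibition.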
# Numbers without * were called inactive; i = inactive; u = inconclusive; x = no result shown; [ ] = dose if it differs, or a comment. Unless noted, calls follow the shape of the dose curve; as a rule, active = well fitted curve in the direction sought with a large enough effect; inconclusive = small, poorly fitted or top-dose-only effect, or another doubt; inactive = no such curve, though single readings can be large; an effect the other way counts as inactive or inconclusive.
SMILES,MCF10A rerep,SW480 rerep,ATXN2 expr inh,S2 tox,PINK1 modulator,IL-1B inflam inh
O=S(=O)(Nc1cc(Sc2ncn[nH]2)c(O)c2ccccc12)c1ccccc1,1.03µM*,10.3µM*,u,u,-1.3%,-95.5*
CC(=O)Nc1ccc(S(=O)(=O)NC2(C(F)(F)F)NC(=O)N(CCc3ccc(F)cc3)C2=O)cc1 (centres undefined),x,x,0.5%,i,0.5%,x
O=C(Nc1nc2cc3c(cc2s1)OCCO3)c1ccco1,u,u,8.91µM*,u,-1.9%,u
COCCCn1c(=O)c2sccc2n2c(CCCC(=O)Nc3cc(C)cc(C)c3)nnc12,x,x,x,x,1.5%,x
CCOC(=O)c1c(C)oc2nc(C)nc(NCCCN3CCN(c4cc(C)ccc4C)CC3)c12,x,x,4.7%,i,-0.8%,x
COc1cc(/C=N/Nc2ncc(C(F)(F)F)cc2Cl)cc(OC)c1OC,u,7.31µM*,x,i,4.6%,-8.7
Cc1cc(=O)c(C(=O)N(C)CCc2ccccn2)c2n1-c1ccccc1SC(c1ccsc1)C2 (centres undefined),x,x,x,u,-0.4%,x
CCOc1ccc(C(Nc2cccnc2)c2cc(Cl)c3cccnc3c2O)cc1 (centres undefined),u,u,u,u,13.9%,0.4
Cc1cccc(-c2nc3c(C#N)c[nH]n3c2NC2CCCCC2)c1,x,x,44.0%,i,1.4%,x
CCCCNC(=O)N1CCc2ccccc2C1,2.1%,23.1µM*,8.2%,i,3.9%,22.5
CCNC(=O)/C(C#N)=C/c1c(N2CCN(c3ccc(OC)cc3)CC2)nc2c(C)cccn2c1=O,14.7%,u,-23.9%,u,1.3%,-61.6*
O=C1NC(=S)N/C1=C/c1cccc([N+](=O)[O-])c1O,-3.3%,-6.5%,0.1%,i,3.1%,-3.8
CN(CC(=O)NCCc1ccc(F)cc1)Cc1ccc(Br)cc1,-1.7%,-2.2%,-12.1%,i,0.6%,-59.4*
O=C(c1cc(-c2ccc(Cl)s2)nc2ccccc12)N1CCCC1,u,-2.8%,1.8%,i,5.0%,-23.0
C=CC[C@H](CC(=O)N(CCO)Cc1ccccc1)C(=O)NC[C@@H](OC(=O)[C@@H](CC=C)Cc1ccc(F)cc1)c1ccccc1,u,4.5%,u,x,17.5%,-69.4*
Cc1cc(C)cc(N2CCn3c2nc2c3c(=O)n(Cc3c(F)cccc3Cl)c(=O)n2C)c1,x,x,x,x,0.5%,x
Cc1cc(C)cc(OCC(=O)N/N=C/c2ccc([N+](=O)[O-])o2)c1,u,u,u,u,u,-63.6*
Cc1nc2ccccc2n1CCc1nc2c3ccccc3nc(=S)n2[nH]1,-3.0%,-7.9%,-6.1%,i,4.1%,33.2
Cc1ccc(-c2cnc(SCC(=O)N3CCCc4ccccc43)n2C)cc1,-3.9%,-5.1%,4.4%,i,-5.4%[38.3 µM],-50.1*
Cc1ccc(C(C)C)cc1OCC(=O)NCCCn1ccnc1,1.46µM*,17.0%,19.9%,i,-1.3%,2.2
O=C(C=Cc1cccnc1)c1ccccc1,u,12.2%,u,x,-0.3%,-105.8*
O=C(NCCn1ccc2ccccc21)c1ccc(Cl)cc1,x,x,54.1%,i,0.6%,x
O=C(CN1C(=O)/C(=C\c2cccc(Cl)c2)Sc2ccccc21)NCCCN1CCOCC1,20.6µM*,u,x,u,1.8%,-5.8
NS(=O)(=O)c1ccc(CCNC(=O)C2CCN(S(=O)(=O)c3cnc[nH]3)CC2)cc1,20.6µM*,u,-3.4%,i,-0.4%[38.3 µM],1.3
Cc1c(O)ccc2c(CN(C)Cc3ccccc3)cc(=O)oc12,-36.0%,18.4µM*,-37.3%,x,14.2%,-6.6
SMILES,MCF10A rerep,SW480 rerep,ATXN2 expr inh,S2 tox,PINK1 modulator,IL-1B inflam inh
O=C(Cn1ncc(N2CCCC2)c(Cl)c1=O)c1ccc(Cl)cc1,-0.9%,0.7%,22.8%[11.3 µM],u,1.1%,-10.9
COc1cc(C2c3c(-c4cc(Cl)c(C)cc4O)n[nH]c3C(=O)N2Cc2cccnc2)ccc1O (centres undefined),16.9%,0.1%,1.6%,u,1.2%,-59.3*
Cc1ccccc1OCC(=O)NCC(=O)N/N=C/c1ccc(Br)o1,12.0%,u,-0.4%,i,8.2%,5.8
Cc1cc(C=C2C(=O)c3ccccc3C2=O)c(C)n1-c1ccc(C(=O)O)cc1,14.4%,0.1%,-22.7%,u,-0.8%,-56.0*
CSc1nc(C)cc(Nc2c(C)cc(C)cc2C)n1,x,x,-15.2%,u,4.0%,x
O=S(=O)(Nc1cccc2ncccc12)c1cccs1,16.4µM*,6.51µM*,3.16µM*,u,4.7%,-63.7*
CCOc1ccc(C(=O)Nc2ccc(C(=O)OCc3cc(=O)n4c(C)csc4n3)cc2)cc1,x,x,x,x,-1.0%,x
Cc1ccccc1CN1C(=O)C(O)(CC(=O)c2ccncc2)c2ccccc21 (centres undefined),u,16.4µM*,-6.1%,i,4.4%,40.6
CCCCN(C(=O)c1cc(-c2ccc(F)cc2)nc2ccccc12)c1c(N)n(CCCC)c(=O)[nH]c1=O,10.5%,u,u,u,2.2%,-69.7*
COc1ccc(CCN2C(=O)CCC2(C)c2nnnn2-c2ccc3c(c2)OCCO3)cc1OC (centres undefined),x,x,11.5%,i,-0.3%,12.3
CCOC(=S)SCC(=O)Nc1nccs1,u,21.3%,-14.4%,u,10.8%,-99.0*
COc1cc(CN(CC2CCCO2)C(=O)c2ccc(F)cc2)cc(OC)c1OC (centres undefined),x,x,x,x,0.8%,x
COc1cc(NC(=O)Nc2ccccc2OC)c(OC)cc1NC(=O)CN1CCCCC1,-3.0%,-4.8%,5.4%,i,3.8%,-4.3
CCNC(=O)/C(C#N)=C/c1c(N2CCN(c3ccccc3)CC2)nc2c(C)cccn2c1=O,0.1%,-1.2%,-21.8%,i,4.5%,7.4
COc1ccc(-c2noc(CSc3nnc(-c4ccc(Cl)cc4)n3C)n2)cc1OC,x,x,-20.6%,i,0.4%,x
C=CCNC(=O)c1onc(CSc2cccc(C)c2)c1C(=O)O,-46.4%,-25.0%[9.22 µM],10.1%,i,-0.4%,6.3
Cc1cc(OCC(=O)Nc2ccc(Br)cc2)cc2c1C(=O)CC(C)(C)O2,u,u,12.6µM*,i,1.7%,-81.3*
COc1ccccc1C1c2[nH]c3ccccc3c2C[C@H]2C(=O)N(C3CCN(Cc4ccccc4)CC3)CC(=O)N12 (some centres undefined),23.0%,u,-24.4%,u,1.3%,-26.0

# Compound activity: PubChem, National Center for Advancing Translational Sciences (NCATS)
